Test results taken from the supplement of paper PMC10849652.
About 8,800 targets were measured; listed, in parts, are those with a hit and a random draw of the rest. About 0.5% of all pairs of compound and target were hits. A number with no mark means an inactive call.

Tests used:
Test in all cases: log2 fold change, soluble protein after heating vs DMSO (PISA); higher = thermal stabilisation; K562 lysate, 10 uM; active = over 0.2 and 3.5 SD of the protein, either way, in both replicates (recomputed)
[1] = compound: CN1CC[C@H](c2c(O)cc(O)c3c(=O)cc(-c4ccccc4Cl)oc23)[C@H](O)C1 [alvocidib]
Method in brief: (§1)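 Pellets of K562 cells were dounce-homogenised in PBS pH 7.4 with 1 mM MgCl2, and the crude extract was held at 1 mg/mL protein for a 30 min treatment with 10 μM compound. Aliquots were heated for 3 min over 48°C-58°C and pooled before NP-40 was added to 0.5% at 4°C. The supernatant from 21,000xg for 90 min was quantified by TMTpro 16plex LC-MS/MS with channel sums equalised. Values are reported from duplicates as log-two fold change in thermal stability relative to solvent controls.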

[2] = compound: CN1CCc2c(c3ccccc3n2Cc2ccc(C(=O)NO)cc2)C1 [Tubastatin A]
Method in brief: as §1

[3] = compound: CNC(=O)C1=CC=CC=C1NC2=NC(=NC=C2Cl)NC3=C(C=C(C=C3)N4CCOCC4)OC
Method in brief: as §1

[4] = compound: CNC(=O)c1ccc(Nc2ncc(C(F)(F)F)c(NCc3nccnc3N(C)S(C)(=O)=O)n2)cc1 [defactinib]
Method in brief: as §1

[5] = compound: CNc1nc(-c2ccc3c(N)n[nH]c3c2)cc(N2C[C@@H](C(=O)NC3CCCCC3)CC[C@H]2C)n1
Method in brief: as §1

[6] = compound: COC(=O)N[C@@H](C)CNc1nccc(-c2cn(C(C)C)nc2-c2cc(Cl)cc(NS(C)(=O)=O)c2F)n1 [encorafenib]
Method in brief: as §1

[7] = compound: COC(=O)[C@H](CCSC)NC(=O)C1=C(C=C(C=C1)NC[C@H](CS)N)C2=CC=CC=C2
Method in brief: as §1

[8] = compound: COc1cc(Nc2ncc3c(n2)-c2ccc(Cl)cc2C(c2c(F)cccc2OC)=NC3)ccc1C(=O)O [alisertib]
Method in brief: as §1

[9] = compound: COc1cc2nc(-c3cc(F)ccc3O)nc(N[C@@H]3CNC[C@H]3C(C)(C)O)c2cc1OC
Method in brief: as §1

[10] = compound: COc1cc2ncnc(Nc3ccc(F)c(Cl)c3)c2cc1OCCCN1CCOCC1 [gefitinib]
Method in brief: as §1

[11] = compound: CS(=O)(=O)CCNCc1ccc(-c2ccc3ncnc(Nc4ccc(OCc5cccc(F)c5)c(Cl)c4)c3c2)o1 [lapatinib]
Method in brief: as §1

[12] = compound: CS(=O)(=O)N1CCN(Cc2cc3nc(-c4cccc5[nH]ncc45)nc(N4CCOCC4)c3s2)CC1 [pictilisib]
Method in brief: as §1

[13] = compound: C[C@@H](Oc1cc(-c2cnn(C3CCNCC3)c2)cnc1N)c1c(Cl)ccc(F)c1Cl [crizotinib]
Method in brief: as §1

[14] = compound: C[C@H](C1=CC=C(C=C1)C(=O)NC2=C3C=CNC3=NC=C2)N
Method in brief: as §1

[15] = compound: C[C@H](Nc1ncnc2nc[nH]c12)c1cc2cccc(Cl)c2c(=O)n1-c1ccccc1 [duvelisib]
Method in brief: as §1

[16] = compound: Cc1cc(Nc2cc(CN3CCOCC3)c3nc(C)c(Cc4ccc(Cl)cc4F)n3n2)n[nH]1 [gandotinib]
Method in brief: as §1

[17] = compound: Cc1cc(Nc2cc(N3CCN(C)CC3)nc(Sc3ccc(NC(=O)C4CC4)cc3)n2)n[nH]1 [tozasertib]
Method in brief: as §1

[18] = compound: Cc1ccc(-n2nc(C(C)(C)C)cc2NC(=O)Nc2ccc(OCCN3CCOCC3)c3ccccc23)cc1 [doramapimod]
Method in brief: as §1

[19] = compound: Cc1ccc(NC(=O)c2ccc(CN3CC[C@H](N(C)C)C3)c(C(F)(F)F)c2)cc1Nc1nccc(-c2cncnc2)n1 [bafetinib]
Method in brief: as §1

[20] = compound: Cc1cccc(CC(=O)N2CCc3c2ccc(-c2cn(C)c4ncnc(N)c24)c3F)n1
Method in brief: as §1

UniProt Q96TA2, sequence (Q96TA2 whole entry, looked up): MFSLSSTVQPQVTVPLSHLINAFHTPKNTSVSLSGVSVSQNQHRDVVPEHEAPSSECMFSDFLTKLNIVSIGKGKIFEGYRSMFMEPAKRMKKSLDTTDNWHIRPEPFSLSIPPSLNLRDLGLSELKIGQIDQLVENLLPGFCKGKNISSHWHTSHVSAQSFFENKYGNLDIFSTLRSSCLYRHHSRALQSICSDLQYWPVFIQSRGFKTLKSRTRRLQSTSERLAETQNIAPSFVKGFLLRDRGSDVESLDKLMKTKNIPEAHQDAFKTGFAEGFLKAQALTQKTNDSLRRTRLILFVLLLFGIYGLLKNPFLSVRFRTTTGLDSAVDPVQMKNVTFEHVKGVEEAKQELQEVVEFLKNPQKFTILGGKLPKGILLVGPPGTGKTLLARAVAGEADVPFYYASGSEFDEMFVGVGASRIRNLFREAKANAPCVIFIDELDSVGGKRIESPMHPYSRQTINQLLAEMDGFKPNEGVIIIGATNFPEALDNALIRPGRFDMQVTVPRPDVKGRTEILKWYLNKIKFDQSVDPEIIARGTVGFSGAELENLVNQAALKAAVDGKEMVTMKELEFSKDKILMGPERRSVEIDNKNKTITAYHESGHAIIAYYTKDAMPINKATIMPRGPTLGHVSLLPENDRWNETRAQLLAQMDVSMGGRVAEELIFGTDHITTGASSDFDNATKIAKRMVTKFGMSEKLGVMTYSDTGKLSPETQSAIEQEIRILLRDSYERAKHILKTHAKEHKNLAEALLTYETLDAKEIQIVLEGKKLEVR
UniProt Q9H9H4, sequence (Q9H9H4 whole entry, looked up): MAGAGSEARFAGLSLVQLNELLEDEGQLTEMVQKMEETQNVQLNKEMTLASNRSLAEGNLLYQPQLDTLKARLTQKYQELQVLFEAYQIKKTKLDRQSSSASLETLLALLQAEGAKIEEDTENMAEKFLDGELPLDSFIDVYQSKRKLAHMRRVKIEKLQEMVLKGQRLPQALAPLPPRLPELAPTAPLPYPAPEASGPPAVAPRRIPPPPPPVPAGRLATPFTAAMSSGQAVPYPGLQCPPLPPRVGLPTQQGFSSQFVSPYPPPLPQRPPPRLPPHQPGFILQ
UniProt Q9P1Q0, sequence (Q9P1Q0 whole entry, looked up): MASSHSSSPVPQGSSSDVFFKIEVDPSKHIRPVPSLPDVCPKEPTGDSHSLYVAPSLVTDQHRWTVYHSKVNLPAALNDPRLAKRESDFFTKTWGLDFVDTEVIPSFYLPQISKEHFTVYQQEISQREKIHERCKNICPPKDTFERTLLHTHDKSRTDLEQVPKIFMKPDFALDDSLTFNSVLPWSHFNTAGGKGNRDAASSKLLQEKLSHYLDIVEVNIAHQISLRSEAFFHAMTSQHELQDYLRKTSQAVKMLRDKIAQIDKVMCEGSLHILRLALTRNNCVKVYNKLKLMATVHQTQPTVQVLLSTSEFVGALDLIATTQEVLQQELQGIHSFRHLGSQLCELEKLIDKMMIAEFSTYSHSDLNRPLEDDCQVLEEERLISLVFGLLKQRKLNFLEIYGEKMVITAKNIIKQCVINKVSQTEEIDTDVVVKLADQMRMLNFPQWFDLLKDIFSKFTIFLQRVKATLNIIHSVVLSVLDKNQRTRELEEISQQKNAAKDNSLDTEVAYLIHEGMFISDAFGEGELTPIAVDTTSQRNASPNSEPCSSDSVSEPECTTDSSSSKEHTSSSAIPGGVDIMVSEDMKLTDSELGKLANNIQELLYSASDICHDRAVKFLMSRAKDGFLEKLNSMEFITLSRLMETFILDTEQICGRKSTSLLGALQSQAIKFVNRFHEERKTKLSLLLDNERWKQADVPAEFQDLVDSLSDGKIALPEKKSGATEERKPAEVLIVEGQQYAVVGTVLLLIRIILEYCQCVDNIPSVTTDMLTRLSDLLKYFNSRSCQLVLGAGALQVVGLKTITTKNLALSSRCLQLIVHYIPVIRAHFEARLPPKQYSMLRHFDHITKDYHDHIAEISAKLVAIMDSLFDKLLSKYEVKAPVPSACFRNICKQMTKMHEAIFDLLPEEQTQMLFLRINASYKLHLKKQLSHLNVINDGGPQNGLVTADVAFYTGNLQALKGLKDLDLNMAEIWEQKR
UniProt Q9BTA9, sequence (Q9BTA9 whole entry, looked up): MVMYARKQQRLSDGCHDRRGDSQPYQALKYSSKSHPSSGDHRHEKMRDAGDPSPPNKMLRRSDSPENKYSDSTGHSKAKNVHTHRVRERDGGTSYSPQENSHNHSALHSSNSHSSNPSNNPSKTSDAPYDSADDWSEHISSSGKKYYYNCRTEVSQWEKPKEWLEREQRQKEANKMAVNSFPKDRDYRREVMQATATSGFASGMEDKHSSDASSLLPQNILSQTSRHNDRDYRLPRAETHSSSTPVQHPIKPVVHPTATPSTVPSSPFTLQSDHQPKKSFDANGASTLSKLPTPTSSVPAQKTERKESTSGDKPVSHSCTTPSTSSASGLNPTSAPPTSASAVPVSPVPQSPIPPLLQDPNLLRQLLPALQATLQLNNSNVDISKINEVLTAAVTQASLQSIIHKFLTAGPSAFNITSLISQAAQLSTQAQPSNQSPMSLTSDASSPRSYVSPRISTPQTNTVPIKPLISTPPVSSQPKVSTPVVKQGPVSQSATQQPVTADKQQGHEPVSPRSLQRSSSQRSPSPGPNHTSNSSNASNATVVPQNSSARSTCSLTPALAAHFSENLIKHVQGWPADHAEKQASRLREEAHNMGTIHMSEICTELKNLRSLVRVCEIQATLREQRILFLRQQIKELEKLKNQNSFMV
UniProt Q86UV5, sequence (Q86UV5 whole entry, looked up): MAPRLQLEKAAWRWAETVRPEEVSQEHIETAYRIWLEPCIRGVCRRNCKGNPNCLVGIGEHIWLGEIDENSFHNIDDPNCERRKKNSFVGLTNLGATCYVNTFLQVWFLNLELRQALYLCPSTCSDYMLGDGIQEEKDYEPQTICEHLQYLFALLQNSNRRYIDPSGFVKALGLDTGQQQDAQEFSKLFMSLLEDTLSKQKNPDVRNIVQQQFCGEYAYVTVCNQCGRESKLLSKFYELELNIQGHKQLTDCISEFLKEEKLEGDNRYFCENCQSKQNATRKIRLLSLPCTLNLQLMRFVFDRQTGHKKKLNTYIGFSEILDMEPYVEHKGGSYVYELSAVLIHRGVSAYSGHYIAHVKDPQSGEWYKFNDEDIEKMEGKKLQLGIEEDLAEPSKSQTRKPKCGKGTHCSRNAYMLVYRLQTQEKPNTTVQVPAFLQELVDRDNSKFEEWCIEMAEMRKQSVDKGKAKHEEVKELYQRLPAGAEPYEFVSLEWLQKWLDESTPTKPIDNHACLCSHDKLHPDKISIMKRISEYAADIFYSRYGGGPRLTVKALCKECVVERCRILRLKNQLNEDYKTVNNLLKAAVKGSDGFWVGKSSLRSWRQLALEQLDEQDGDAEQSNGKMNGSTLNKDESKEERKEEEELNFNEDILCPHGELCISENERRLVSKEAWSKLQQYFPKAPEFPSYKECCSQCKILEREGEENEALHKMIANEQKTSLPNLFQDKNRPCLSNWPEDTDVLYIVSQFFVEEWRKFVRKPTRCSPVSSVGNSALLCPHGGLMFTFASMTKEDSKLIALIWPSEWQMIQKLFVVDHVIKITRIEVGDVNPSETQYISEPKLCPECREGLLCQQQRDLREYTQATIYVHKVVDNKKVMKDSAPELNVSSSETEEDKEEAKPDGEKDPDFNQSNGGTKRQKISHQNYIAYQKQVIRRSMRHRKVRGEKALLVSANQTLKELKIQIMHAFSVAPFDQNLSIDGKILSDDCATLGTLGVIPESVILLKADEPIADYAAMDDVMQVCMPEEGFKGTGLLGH
UniProt O14980, sequence (O14980 whole entry, looked up): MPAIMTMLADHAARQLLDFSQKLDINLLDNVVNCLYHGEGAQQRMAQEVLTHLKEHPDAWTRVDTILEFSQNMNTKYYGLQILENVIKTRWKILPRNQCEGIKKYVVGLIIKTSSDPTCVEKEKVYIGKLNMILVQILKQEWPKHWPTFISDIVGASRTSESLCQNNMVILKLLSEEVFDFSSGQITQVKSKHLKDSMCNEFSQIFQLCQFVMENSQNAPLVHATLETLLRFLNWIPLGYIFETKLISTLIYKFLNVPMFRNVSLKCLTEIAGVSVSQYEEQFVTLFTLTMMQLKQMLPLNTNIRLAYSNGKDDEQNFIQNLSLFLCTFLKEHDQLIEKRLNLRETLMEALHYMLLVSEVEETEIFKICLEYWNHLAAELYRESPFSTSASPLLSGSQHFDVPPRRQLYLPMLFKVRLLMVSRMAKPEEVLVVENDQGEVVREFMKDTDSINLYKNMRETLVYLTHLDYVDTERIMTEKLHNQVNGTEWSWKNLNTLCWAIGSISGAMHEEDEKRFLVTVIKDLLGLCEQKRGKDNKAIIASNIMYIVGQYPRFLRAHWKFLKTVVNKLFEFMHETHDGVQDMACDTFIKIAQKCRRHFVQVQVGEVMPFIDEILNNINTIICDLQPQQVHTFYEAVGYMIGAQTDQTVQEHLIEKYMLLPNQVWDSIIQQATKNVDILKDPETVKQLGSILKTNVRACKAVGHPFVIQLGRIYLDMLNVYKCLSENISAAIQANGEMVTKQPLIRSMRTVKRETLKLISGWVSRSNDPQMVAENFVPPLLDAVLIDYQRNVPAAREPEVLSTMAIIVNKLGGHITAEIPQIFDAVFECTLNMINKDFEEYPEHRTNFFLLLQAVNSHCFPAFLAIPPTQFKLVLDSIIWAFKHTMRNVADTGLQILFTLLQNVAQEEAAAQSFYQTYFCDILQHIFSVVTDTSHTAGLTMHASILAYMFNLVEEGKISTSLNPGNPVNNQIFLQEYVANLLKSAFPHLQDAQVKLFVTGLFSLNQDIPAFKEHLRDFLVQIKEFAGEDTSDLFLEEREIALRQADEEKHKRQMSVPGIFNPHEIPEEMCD

| Target | log2 fold change [1] | log2 fold change [2] | log2 fold change [3] | log2 fold change [4] | log2 fold change [5] | log2 fold change [6] | log2 fold change [7] | log2 fold change [8] | log2 fold change [9] | log2 fold change [10] | log2 fold change [11] | log2 fold change [12] | log2 fold change [13] | log2 fold change [14] | log2 fold change [15] | log2 fold change [16] | log2 fold change [17] | log2 fold change [18] | log2 fold change [19] | log2 fold change [20] |
| --- | --- | --- | --- | --- | --- | --- | --- | --- | --- | --- | --- | --- | --- | --- | --- | --- | --- | --- | --- | --- |
| WAC (UniProt Q9BTA9) | -0.008 | -0.035 | 0.068 | 0.013 | 0.007 | -0.006 | 0.118 | -0.019 | -0.01 | 0.009 | 0.005 | -0.04 | 0.018 | 0 | -0.005 | -0.014 | 0.004 | -0.031 | -0.057 | 0.043 |
| XPOT (UniProt O43592) | 0.004 | -0.133 | -0.004 | 0.011 | -0.042 | 0.005 | -0.094 | 0 | 0.005 | 0.01 | -0.033 | 0.013 | -0.051 | -0.044 | 0.022 | -0.086 | -0.007 | 0 | -0.04 | 0.057 |
| ZHX1 (UniProt Q9UKY1) | -0.231 | -0.194 | 0 | 0.034 | 0.251 | 0.041 | 0.044 | 0.013 | 0.042 | 0.012 | 0.014 | 0.003 | 0.018 | -0.57 (active) | 0.038 | 0.475 (active) | -0.09 | -0.013 | -0.08 | 0.431 (active) |
| VPS13C (UniProt Q709C8) | 0.008 | 0.034 | 0.002 | 0.014 | 0.023 | 0.192 | -0.131 | 0.111 | 0.157 | 0.131 | -0.008 | 0.023 | 0.003 | -0.065 | 0.021 | -0.055 | 0.052 | -0.006 | -0.054 | 0.213 |
| XPO1 (UniProt O14980) | 0.005 | -0.096 | -0.011 | 0.016 | -0.013 | 0.034 | -0.101 | 0.013 | 0.023 | -0.007 | -0.039 | 0 | -0.034 | -0.037 | -0.026 | -0.043 | 0.021 | -0.001 | -0.02 | 0.07 |
| ZZEF1 (UniProt O43149) | 0.005 | -0.025 | 0.017 | -0.022 | 0.017 | 0.022 | 0.065 | -0.022 | 0.007 | 0.008 | -0.023 | -0.024 | -0.092 | -0.113 | 0.028 | 0.038 | -0.011 | 0.029 | -0.083 | 0.123 |
| VPS37B (UniProt Q9H9H4) | 0.025 | -0.034 | -0.047 | 0.052 | 0.024 | -0.014 | -0.053 | -0.019 | -0.003 | -0.071 | 0.016 | -0.053 | 0.017 | 0.034 | -0.009 | -0.028 | 0.021 | 0.006 | -0.034 | -0.04 |
| VPS54 (UniProt Q9P1Q0) | -0.07 | 0 | 0.059 | -0.07 | 0.013 | -0.001 | 0.105 | -0.024 | 0.071 | 0.089 | -0.018 | 0.068 | -0.296 | -0.263 | -0.012 | 0.399 | 0.047 | 0.066 | 0.431 | 0.395 |
| VPS39 (UniProt Q96JC1) | 0.268 (active) | -0.06 | 0.036 | 0.011 | 0.007 | 0.043 | -0.218 | 0.041 | 0.026 | -0.041 | -0.018 | -0.018 | -0.066 | 0.603 (active) | 0.015 | -0.169 | 0.021 | 0.015 | -0.045 | -0.229 |
| UTP3 (UniProt Q9NQZ2) | 0.04 | -0.022 | -0.047 | 0.151 | 0.089 | 0.05 | 0.005 | -0.042 | -0.002 | -0.017 | 0.002 | -0.031 | -0.094 | -0.008 | 0.031 | -0.007 | -0.027 | 0.066 | -0.061 | 0.029 |
| USP48 isoform 8 (UniProt Q86UV5) | 0.006 | -0.119 | 0.019 | -0.012 | 0.011 | -0.003 | 0.14 | -0.016 | 0.003 | -0.018 | -0.01 | -0.001 | -0.022 | -0.006 | -0.001 | -0.044 | 0.008 | 0.024 | -0.027 | 0.034 |
| YME1L1 (UniProt Q96TA2) | 0.018 | 0.048 | 0.011 | 0.018 | -0.061 | 0.05 | -0.301 (active) | -0.016 | 0.028 | 0.042 | -0.025 | -0.034 | -0.073 | 0.01 | -0.017 | -0.112 | 0.048 | -0.023 | -0.024 | 0.055 |
| YLPM1 (UniProt P49750) | 0.061 | -0.041 | 0.01 | 0.041 | 0.131 | 0.049 | -0.09 | -0.033 | 0 | -0.086 | 0.031 | -0.019 | 0.064 | 0.147 | 0.009 | -0.067 | 0.017 | -0.042 | -0.09 | -0.054 |
| WDR24 (UniProt Q96S15) | -0.001 | -0.096 | -0.032 | 0.053 | -0.054 | 0.022 | 0.125 | -0.02 | 0.021 | -0.008 | -0.004 | 0.104 | -0.006 | -0.072 | 0.004 | 0.072 | 0.065 | -0.166 | -0.134 | 0.125 |
| VANGL1 (UniProt Q8TAA9) | 0.005 | 0.088 | -0.054 | 0.078 | 0.054 | -0.011 | -0.072 | -0.023 | -0.071 | 0.011 | 0.047 | -0.071 | 0.031 | 0.07 | 0.099 | 0.004 | 0.016 | -0.043 | 0.016 | 0.084 |
| UPF3B (UniProt Q9BZI7) | -0.105 | -0.001 | 0.023 | -0.015 | 0.011 | 0.011 | 0.049 | 0.021 | -0.021 | -0.038 | 0.005 | 0.021 | 0.007 | -0.171 | 0.016 | 0.037 | 0.031 | 0.003 | -0.012 | 0.067 |
